From PubChem
Giardia FBPA inh: blocks Giardia fructose-bisphosphate aldolase activity. actives 0.71% (n = 290,000). A8B2U2. Potency, µM (series often up to 59.6 µM), without a hit: at the highest dose activity, negative = inhibition, usual class: inhibitors. AID 2451. purified Giardia FBPA; further: potency means the concentration at half of the fitted maximal effect; nearly all actives have a fitted effect of over 55% in size
Target sequence (A8B2U2 whole entry, looked up): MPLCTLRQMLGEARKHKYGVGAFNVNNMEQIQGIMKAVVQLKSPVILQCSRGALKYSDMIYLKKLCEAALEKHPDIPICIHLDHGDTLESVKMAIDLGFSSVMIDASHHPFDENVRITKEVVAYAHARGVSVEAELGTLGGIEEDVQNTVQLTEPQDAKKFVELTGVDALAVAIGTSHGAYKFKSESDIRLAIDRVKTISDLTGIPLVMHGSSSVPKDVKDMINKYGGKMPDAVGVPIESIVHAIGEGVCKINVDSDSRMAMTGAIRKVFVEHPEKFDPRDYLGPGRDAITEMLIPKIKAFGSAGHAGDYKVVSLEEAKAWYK
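Giardia FBPA (40 nM reagent) was preincubated 10 min at RT with compound (up to 57.5 uM final), then substrate plus GAPDH/TPI/NAD/arsenate coupling system with diaphorase/resazurin was added; resorufin fluorescence (525/598 nm) was read after 20 min.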
HCMV inh: human cytomegalovirus inhibition. HFF cells, HCMV-luciferase reporter, 72 h; active compounds read low. actives 4.5% (n = 410,000). activity change, negative = inhibition, % at 57.5 µM; in the data active means activity change below about -60%; inconclusive means no clear call, values can overlap the other calls; inactive means above about -39%
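Two compound doses tested in HFFs infected with HCMV-luciferase, MOI 1 PFU/cell, 72 h at 37C. Lysate luminescence read with OneGlo; data normalized against buffer-only and 10uM Salinomycin inhibitor controls.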
LASV entry inh: inhibitors of Lassa virus binding or cell entry | Lassa virus pseudotype entry inhibition, cell reporter | Potency, µM (highest dose often 37.9 µM), for the others: top-dose activity change, negative = inhibition, most hits filed as inhibitors | actives 1.2% (n = 300,000) | AID 540256; calls by dose curve; tested in HEK293 cells; further: potency means the concentration at half of the fitted maximal effect; nearly all actives have a fitted effect of over 50% in size
FMDV inh: blocks foot and mouth disease virus; FMDV antiviral cell-based qHTS; Potency, µM (titrated, usually from 57.9 µM), without a hit: top-dose activity change, negative = inhibition, most hits filed as inhibitors; actives 1.2% (n = 410,000); calls by dose curve; tested in HEK293T cells; further: read-out not given here; potency means the concentration at half of the fitted maximal effect; nearly all actives have a fitted effect of over 45% in size
MARV entry inh: Marburg virus entry inhibition | actives 1.8% (n = 300,000) | Potency, µM (top dose mostly 37.8 µM), inactives show at the top dose activity change, negative = inhibition, usual class: inhibitors | AID 540276 | Marburg virus pseudotyped entry inhibition, cell reporter; calls by dose curve; tested in HEK293 cells; further: potency means the concentration at half of the fitted maximal effect
HCV inh: HCV inhibition; Potency, µM (doses to about 41.8 µM), for inactives: at the top dose activity change, negative = inhibition, most hits filed as inhibitors; Huh7.5.1 HCVcc-Cre infection, luciferase reporter, 44 h; actives 3.4% (n = 340,000); further: potency means the concentration at half of the fitted maximal effect
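A cell-based infection assay in which seeded cells (1,000 per well) receive test compound after 4 h, are inoculated with HCVcc-Cre at approximately 0.5 moi, and are incubated 44 h before luminescence detection.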
* hit, by the source's call; [ ] = dose if it differs, or a comment. The list is not random: actives were taken first. Their share in the collection is about 8.3%. Unless noted, the call rests on the fitted dose curve; in most records, active means well fitted curve in the direction sought with a large enough effect; inconclusive means small, poorly fitted or top-dose-only effect, or another doubt; inactive means no such curve, though single readings can be large; an effect the other way counts as inactive or inconclusive. On the % scale 0 is the no-effect control and ±100 the full control effect.

CC(=O)N1CCCc2cc(S(=O)(=O)N3CCC(C(=O)NCc4cccc(C)c4)CC3)ccc21 was read as HCMV inh -3, LASV entry inh -19%[46.1 µM] and FMDV inh -11%.
For O=C(c1ccc(S(=O)(=O)NCc2ccco2)cc1)N1CCCC1 the results were Giardia FBPA inh 2%, HCMV inh -8, LASV entry inh 27%[46.1 µM], FMDV inh -2%, MARV entry inh 11%[46.1 µM] and HCV inh -1%.
For COCOc1ccc(-c2ncc(OCCN3CCCC3=O)nc2NC(=O)c2cc3ccccc3s2)cc1 the results were HCMV inh -101* and FMDV inh -13%.
Screening COC(=O)c1cc(S(=O)(=O)N2CCC(c3ccccc3)C2)c[nH]1 (centres undefined) returned HCMV inh -38, FMDV inh inconclusive and HCV inh 11µM*.
For COc1cc(C(=O)OCC(=O)Nc2ccc(SC(F)F)cc2)cc(OC)c1OC the results were Giardia FBPA inh -5%, HCMV inh 14, LASV entry inh 0%, FMDV inh 35µM*, MARV entry inh inconclusive and HCV inh inconclusive.
`Cc1ccc2c(c1)c1c(c(=O)n(-c3ccccc3C)c(=O)n1Cc1ccccc1F)n2C` gave HCMV inh -28, LASV entry inh inconclusive and FMDV inh -25%.
`C/C(=N\NC1=NCCN1)c1ccc(N)c([N+](=O)[O-])c1` gave Giardia FBPA inh -1%, HCMV inh 24, LASV entry inh inconclusive, FMDV inh 10%, MARV entry inh inconclusive and HCV inh inconclusive.
`COc1ccc(C23CC4CC(CC(C4)C2)C3)cc1C(=O)NCCN(C)C` gave Giardia FBPA inh inconclusive, HCMV inh -70*, FMDV inh -19% and HCV inh -6%.
For COc1ccc(-c2csc3ncnc(N4CCN(c5ccccc5)CC4)c23)cc1 the results were Giardia FBPA inh 9%, HCMV inh -30, LASV entry inh inconclusive, FMDV inh 18µM*, MARV entry inh inconclusive and HCV inh inconclusive.
For COCCn1c(C)cc(/C=C2/NC(=O)N(c3cccc(Cl)c3)C2=O)c1C the results were Giardia FBPA inh -2%, HCMV inh -66*, FMDV inh -21% and HCV inh inconclusive.
Screening N[C@H](Cn1ccc(=O)[nH]c1=O)C(=O)O returned MARV entry inh 3%.
`Clc1ccc(-c2nnc(NC3=NCCCCC3)o2)cc1` gave Giardia FBPA inh -6%, HCMV inh inconclusive, LASV entry inh inconclusive, FMDV inh -87%, MARV entry inh 1.6µM* and HCV inh inconclusive.
O=C(Cn1c(=O)ccc2cc(S(=O)(=O)N3CCCC3)ccc21)Nc1ccc(Cl)cc1 was read as HCMV inh 11, LASV entry inh -27%[46.1 µM] and FMDV inh -5%.
CCOC(=O)C1(CCOc2ccccc2)CCN(C(=O)c2ccc(-n3cccn3)cc2)CC1 was read as Giardia FBPA inh -5%, HCMV inh inconclusive, LASV entry inh inconclusive, FMDV inh 22µM*, MARV entry inh inconclusive and HCV inh inconclusive.
For COc1cc(OC)c(OC)cc1CN1CCN(Cc2cccc(F)c2)CC1 the results were Giardia FBPA inh -11%, HCMV inh 21, FMDV inh -11% and HCV inh -9%.
For O=C(Nc1ccccc1)c1ccc(-c2ccccc2C(F)(F)F)o1 the results were Giardia FBPA inh -12%, HCMV inh -11, LASV entry inh -2%, FMDV inh 36%, MARV entry inh inconclusive and HCV inh inconclusive.
For CC(C)(C)Nc1oc(-c2ccccc2)nc1-c1ccccc1F the results were Giardia FBPA inh -5% and MARV entry inh inconclusive.
For O=C(Nc1nc2cc3c(cc2s1)OCCO3)C1CCCCC1 the results were HCMV inh 1, LASV entry inh 10µM*, FMDV inh inconclusive, MARV entry inh inconclusive and HCV inh inconclusive.
For Cc1cc(NCCN2CCOCC2)n2nc(C)c(-c3ccccc3)c2n1 the results were Giardia FBPA inh 0%, HCMV inh 4, LASV entry inh -1%, FMDV inh -16%, MARV entry inh -26% and HCV inh inconclusive.
Screening Cc1nc(-c2ccccc2)sc1C(=O)/C=C/c1ccc(Cl)cc1 returned Giardia FBPA inh 3%, HCMV inh -18, LASV entry inh -8%, FMDV inh 25µM*, MARV entry inh 7%[46.1 µM] and HCV inh 7%.
C[C@H](CO)N1C[C@H](C)[C@@H](CN(C)C(=O)Nc2ccc(C(C)(C)C)cc2)OCc2cn(nn2)CCCC1=O was read as HCMV inh 9.
CC(=O)OCC1=C(C(=O)O)N2C(=O)C(NC(=O)Cn3nc(C(F)F)c(Cl)c3C)C2SC1 (centres undefined) was read as Giardia FBPA inh -8%, HCMV inh -14, LASV entry inh -5%, FMDV inh -1%, MARV entry inh 10%[46.1 µM] and HCV inh 9%.
O=C(c1ccco1)N1N=C2CCCCCC2C1(O)C(F)(F)F (centres undefined) was read as Giardia FBPA inh 0%, HCMV inh -66*, LASV entry inh 8%[46.1 µM], FMDV inh inconclusive, MARV entry inh -14%[46.1 µM] and HCV inh 24%.
For COc1ccc(C(CCN2CCCC2)c2c(OC)cc(OC)c3c(-c4ccccc4)cc(=O)oc23)cc1 (centres undefined) the results were Giardia FBPA inh 1%, HCMV inh -23, FMDV inh 18% and HCV inh -4%.
Clc1cccc(Cl)c1/C=N\Nc1nccs1 was read as Giardia FBPA inh -3%, HCMV inh 28, LASV entry inh inconclusive, MARV entry inh -5% and HCV inh -14%.
For O=C(c1ccco1)N1CCN(c2nc3ccccc3c(=O)n2-c2ccccc2)CC1 the results were Giardia FBPA inh -1%, HCMV inh -10, LASV entry inh inconclusive, FMDV inh 7.1µM*, MARV entry inh -28% and HCV inh 21%.
O=C(CCC1CCCN(C(=O)c2ccc3c(c2)OCO3)C1)N1CCN(c2ccccn2)CC1 (centres undefined) was read as Giardia FBPA inh 5%, HCMV inh -34, LASV entry inh -26%[46.1 µM], FMDV inh -1%, MARV entry inh inconclusive and HCV inh 10µM*.
Screening N=c1sccn1CC(=O)Nc1cccc(S(=O)(=O)N2CCCCCC2)c1 returned Giardia FBPA inh -6%, HCMV inh -19, LASV entry inh -11%, FMDV inh -17%, MARV entry inh inconclusive and HCV inh 10µM*.
For O=C(NCC1CCCO1)c1c[nH]c2ccc(S(=O)(=O)Nc3cccc(C(F)(F)F)c3)cc2c1=O (centres undefined) the results were HCMV inh 48, LASV entry inh -2%[46.1 µM] and FMDV inh 3%.
`CC(=O)Nc1ccc(NC(=O)C2CCC(N3C(=O)C4C5C=CC(C6CC56)C4C3=O)CC2)cc1` (centres undefined) gave Giardia FBPA inh 1%, HCMV inh 15, FMDV inh -16% and HCV inh inconclusive.
For O=C(c1cc(C(F)(F)F)cc(C(F)(F)F)c1)N1CCC[C@@]2(CCN(Cc3ccncc3)C2)C1 the results were Giardia FBPA inh 4% and FMDV inh -6%.
